Test results published in the supplement of paper PMC13380429.
A number with no mark means an inactive call.

Test system: Vero E6 infected with SARS-CoV-2
Experiment: SARS-CoV-2 infection rate relative to infected DMSO; higher = more infection, active = 60 or less
Settings: 24 h

| Compound | SARS-CoV-2 infection rate |
| --- | --- |
| CCN(c1ccccc1)c1cc(=NC)n(C)c(C)n1 (10 µM) | 94% |
| CN1C(=O)C(Cc2c[nH]c3ccccc23)NC1=S (stereo not given) [necrostatin-1] (10 µM) | 93.5% |
| O=C(OCCN1CCCCC1)c1c[nH]c2ccccc12 (10 µM) | 102% |
| CN1C(=O)C[C@@H](C(=O)N[C@@H](Cc2c[nH]cn2)C(=O)N2CCC[C@H]2C(N)=O)NC1=O [taltirelin] (10 µM) | 87% |
| CC(N)Cc1ccc(O)cc1 (stereo not given) [hydroxyamphetamine] (10 µM) | 104% |
| CCC(=O)NC[C@H](Cc1ccc(OCCc2nc(-c3ccccc3)oc2C)cc1)N/C(C)=C\C(=O)c1ccc(C(F)(F)F)cc1 (10 µM) | 110% |
| CN(C)CCN1C(=O)c2cccc3cc(NC(N)=O)cc(c23)C1=O [unbs-5162] (10 µM) | 102% |
| Cc1cccc(C)c1OCC(=O)N[C@@H](Cc1ccccc1)[C@@H](O)C[C@H](Cc1ccccc1)NC(=O)[C@H](C(C)C)N1CCCNC1=O [Lopinavir] (10 µM) | 82% |
| Oc1ccc([C@@H]2Oc3ccc(O)cc3[C@@H]3CCC[C@@H]32)cc1 [erteberel] (10 µM) | 113% |
| Cc1c(C2CCN(CCc3ccccc3)CC2)noc1-c1ccc(Cl)cc1 (10 µM) | 84% |
